Bioassay records deposited in PubChem BioAssay by several laboratories.
Shown are actives, neighbours in structure and some others; about 3.4% of the full set was active somewhere.
Shn3 3UTR inh: reduces Shn3 3'UTR luciferase signal in osteoblasts; 360,000 compounds, 0.52% hits; Clone20 osteoblast Shn3 3'UTR firefly luciferase, 24 h; AID 588674; inhibition, % at 12.5 µM;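 active means mean inhibition of at least 75% with every replicate also reaching 75%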;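 further: 0% = median of neutral control wells and 100% = pilot-screen positive control compound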
TWEAK-Fn14 inh: TWEAK-Fn14 signaling inhibition | AID 1159606 | TWEAK-stimulated Fn14 reporter cells, luciferase luminescence, 8 h | 360,000 compounds, 2% hits | inhibition, % at 10 µM; in the data active means inhibition above about 50%
MITF TRPM1 inh: reduces MITF-dependent TRPM1 promoter luciferase signal; 330,000 compounds, 0.83% hits; inhibition, % at 12.5 µM; SK-MEL-5 TRPM1 promoter luciferase, 24 h;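 active means mean inhibition across replicates of 60% or more, whatever share of single replicates reaches that level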
EBV LMP1 NFkB: inhibitors of Epstein-Barr LMP1-induced NF-kappaB reporter; LMP1-induced NF-kappaB luciferase reporter cells, luminescence; inhibition, % at 12.5 µM; 350,000 compounds, 0.69% hits; AID 504558; in the data active means inhibition above about 41%;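 further: 0% = neutral control wells and 100% = reference inhibitor control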
TROY NFkB inh: TROY signaling inhibition | AID 1347056 | 360,000 compounds, 0.98% hits | inhibition, % at 10 µM | Q293 LMP1-TROYcd NF-kB luciferase reporter, 4 h;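 active means compounds whose plate-normalised and pattern-corrected inhibition of the luciferase reporter signal at the single screening dose is 50% or more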
HIF-2a block: blocks HIF-2a reporter activity. 786-0 RCC cells HIF-2a reporter, luciferase luminescence, overnight. inhibition, % at 18.8 µM. 360,000 compounds, 0.72% hits;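 active means inhibition of the luminescence signal of 40% or more relative to plate controls, in a single-dose primary screen at 18.75 µM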
* hit, by the source's call; ? = inconclusive; · = no result shown; ! = not confirmed by another sample.

SMILES	Shn3 3UTR inh	TWEAK-Fn14 inh	MITF TRPM1 inh	EBV LMP1 NFkB	TROY NFkB inh	HIF-2a block
COc1ccc(C2=C(N)c3ccccc3C2=O)cc1	-43	-12	-58	-9	-52	-316
COc1ccc(CN2CC(C(=O)N3CCOCC3)CC2=O)cc1 (centres undefined)	-10	2	0	-5	-4	17
O=C(COc1ccc(Br)cc1)N(Cc1nnc(-c2ccccc2Cl)o1)C1CC1	28	4	·	-2	6	-8
CC(C)NC1(C(N)=O)CCNCC1	87*	4	-2	6	-3	-5
C/C(=N\NC(=O)c1ccc(CN2CCc3ccccc3C2)cc1)c1ccccc1O	45	83*	28	34	38	-75
Cc1nn2cc(-c3ccc(Cl)cc3)nc2s1	-4	63*	0	-12	-5	-167
CCOc1ccc(/C=C/C(O)=C2/C(=O)N(C)C3(C)CC2c2ccccc2O3)cc1OC (centres undefined)	-31	30	35	6	19	62*
Cc1ccc(N/C=C/C(=O)c2cccs2)cc1	10	81*	31	16	55*	-35
CCCCCc1cc(=O)oc2c(C(CCN3CCCC3)c3ccc(N(C)C)cc3)c(OC)cc(OC)c12 (centres undefined)	-28	-6	79*	2	11	15
CCNC(=S)Nc1cc(OC)c(NC(=O)c2ccco2)cc1OC	-9	16	-10	-7	-5	11
N#CC(C#N)=NNc1ccc([N+](=O)[O-])cc1	13	21	-2	16	56*	-8
Cc1ccc(-n2c(C)cc(C(=O)COc3cccnc3[N+](=O)[O-])c2C)cc1	43	63*	43	15	30	59*
C1CCC(C(CC2CCCCN2)C2CCCCC2)CC1 (centres undefined)	?	-12	81*	-6	-4	-25
Cc1ccc2[nH]cc(C(=O)CN3CCC4(CC3)OCCO4)c2c1	-1	51*	-2	-8	-12	-26
CCc1nccn1C(=O)c1cnn2c(C(F)F)cc(-c3ccc(C)cc3)nc12	46	54*	47	-7	8	30
O=C(CCCOc1ccccc1)N1CCN(c2ccccn2)CC1	-30	70*	-27	-12	30	-129
FC(F)(F)c1nc2nc(Cl)c(Cl)nc2[nH]1	-20	9	·	-1	4	7
O=C(c1ccco1)N1CCN(C(=O)c2ccco2)C1=S	-16	51*	6	-5	27	35
O=C1/C(=C/c2cccc(Br)c2)SC(=S)N1CCC(=O)N(CCO)c1ccccc1	-16	86*	-16	-2	35	32
COc1ccc(NC(=O)Nc2ccc3c(c2)C(=O)N([C@H](C)CO)C[C@H](C)[C@@H](CN(C)S(=O)(=O)c2ccc(OC)cc2)O3)cc1	11	-3	-34	-8	5	19
COc1ccc(C(=O)N/C(=C\c2cccc3ccccc23)C(=O)N2CCN(C)CC2)cc1	9	-11	1	0	-3	13
Cc1cc(C)c2[nH]c(=O)c(CN(Cc3cccs3)C(=S)NCc3ccco3)cc2c1	19	64*	3	16	39	24
CC(=O)Nc1cccc(-c2ccnc3c2CC(C)(C(=O)Nc2cccc(C(C)=O)c2)O3)c1 (centres undefined)	58	1	·	·	15	17
CC(C)c1ccc(Nc2ccc(C(=O)O)cc2[N+](=O)[O-])cc1	-5	-14	-4	-8	-13	-47
COc1cccc(-c2sc3ccccc3c2-c2ccc(OCCN3CCCC3)cc2)c1	48	-15	-2	-5	4	-5
SMILES	Shn3 3UTR inh	TWEAK-Fn14 inh	MITF TRPM1 inh	EBV LMP1 NFkB	TROY NFkB inh	HIF-2a block
O=C(Nc1ccccc1F)c1coc(=O)c(Br)c1	-24	-2	-23	-10	-18	-58
CCN1CCN(Cc2ccc(NC(=O)c3ccc(C)c(NC(=O)c4cc(-c5ccc(Br)cc5)n[nH]4)c3)cc2C(F)(F)F)CC1	12	-83	-14	44*	6	-22
CC1(C(=O)NS(=O)(=O)c2ccc(C#N)cc2)CCN1C(=O)CC1CC1 (centres undefined)	16	0	·	·	0	1
O=C(COC(=O)c1cccc(-n2cnnn2)c1)c1ccc(Br)cc1	-89	-15	-25	-9	-43	-36
O=C(O)COc1ccc2nsnc2c1Cl	-23	-3	-8	-2	18	15
COc1ccc(-c2nc3ccccn3c2CN2CCN(c3ccccc3F)CC2)cc1	19	-17	-24	4	-47	-175
O=C(/C=C/Nc1ccc(F)cc1F)c1cccs1	-6	60*	12	3	10	-7
Cc1nc(SCC(=O)NCC2CCCO2)c2c3c(sc2n1)CCC3 (centres undefined)	14	15	-3	-4	0	6
O=C(Cn1cc(C(F)(F)F)cc(Cl)c1=O)NCc1ccccc1	-42	12	-46	-35	-29	-162
CCC(c1ccc(O)c(O)c1)C(CC)c1ccc(O)c(O)c1 (centres undefined)	26	28	1	-17	24	79*
CC(C)(C)OC(=O)N1CCCC(C(=O)Nc2cccc(C(=O)NCCc3ccccc3)c2)C1 (centres undefined)	-11	100*	-15	-13	-52	-206
O=C(COC(=O)c1ccccc1NS(=O)(=O)c1cccs1)NC1CCCCC1	9	2	5	-5	28	1
Cc1ccc(NC(=O)C2C3C=CC4(O3)C2C(=O)N(CCCN2CCOCC2)C4C(=O)NC2CCCCC2)cc1Cl (centres undefined)	-10	1	1	-4	1	12
S=C(NCCC(c1ccccc1)c1ccccc1)Nc1cccc(Cl)c1	-21	29	-2	-15	62*	-30
Cc1c(C(=O)O)c2cc(O)ccc2n1-c1ccccc1	-43	-5	-1	0	-29	5
COCCCC/C(=N\OCCN)c1ccc(C(F)(F)F)cc1	-3	-7	-22	68*!	-9	-17
COc1ccccc1CNCC(O)Cn1c2ccccc2c2ccccc21 (centres undefined)	28	-25	84*	-17	-3	23
CC1C(=O)C(C)C(c2cc(Br)ccc2O)NC1c1cc(Br)ccc1O (centres undefined)	14	9	8	5	63*	38
